Source: PubChem BioAssay (EPA / NIEHS)
Active and inactive are the calls of the source. How the source made its calls: active means hit-call score of the fitted dose curve at least 0.9, where 1 is the maximum; inactive means score below 0.9.

Experiments:
Details in all cases: mRNA level, 48 h; actives raise or lower the signal
[1] = read-out: Tumor necrosis factor receptor superfamily member 6 (Homo sapiens) (UniProt P25445); assay: LTEA_HepaRG_FAS: Life Technologies and Expression Analysis (LTEA) Assay for Fas cell surface death receptor (FAS) using HepaRG (AID 2283447)
In short: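 FAS transcript level was measured by TaqMan qRT-PCR against three housekeeping genes after 48 h chemical exposure. Cells were HepaRG, 0.5% DMSO vehicle, with a top concentration of 100 uM and half-log dilutions over eight points, in duplicate.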

[2] = read-out: Fatty acid synthase (Homo sapiens) (UniProt P49327); assay: LTEA_HepaRG_FASN: Life Technologies and Expression Analysis (LTEA) Assay for Fatty Acid Synthase (FASN) using HepaRG (AID 2283448)
In short: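 Differentiated human HepaRG cells were exposed for 48 h in serum-free induction medium to eight half-log concentrations up to 100 uM in 0.5% DMSO, in duplicate. FASN mRNA was quantified by TaqMan qRT-PCR, normalized to ACTB/GAPDH/POLR2A, and fitted bidirectionally against DMSO.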

[3] = read-out: Cyclin D2 (CCND2), CCND2 (gene 894); assay: LTEA_HepaRG_CCND2: Life Technologies and Expression Analysis (LTEA) Assay for Cyclin D2 (CCND2) using HepaRG (AID 2283449)
In short: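 Read-out is CCND2 mRNA level measured by qRT-PCR in human HepaRG liver cells and normalised to three housekeeping genes. Chemicals were applied for 48 h at up to 100 uM, with gain or loss fitted relative to 0.5% DMSO.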

[4] = read-out: Cyclin Dependent Kinase Inhibitor 1A (CDKN1A), CDKN1A (gene 1026); assay: LTEA_HepaRG_CDKN1A: Life Technologies and Expression Analysis (LTEA) Assay for Cyclin Dependent Kinase Inhibitor 1A (CDKN1A) using HepaRG (AID 2283450)
In short: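 Differentiated HepaRG cells in serum-free induction medium, exposed 48 h in duplicate to eight half-log concentrations up to 100 uM in 0.5% DMSO. mRNA measured by TaqMan qRT-PCR, normalized to ACTB, GAPDH, POLR2A; bidirectional fit versus DMSO.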

[5] = read-out: Cyclin D1 (CCND1), CCND1 (gene 595); assay: LTEA_HepaRG_CCND1: Life Technologies and Expression Analysis (LTEA) Assay for Cyclin D1 (CCND1) using HepaRG (AID 2283451)
In short: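 Differentiated HepaRG cells exposed 48 h in serum-free induction medium to eight half-log concentrations from 100 uM top, 0.5% DMSO, duplicates. CCND1 mRNA measured by Fluidigm TaqMan qRT-PCR, normalised to ACTB, GAPDH, POLR2A; bidirectional fit.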

[6] = read-out: catalase (CAT), CAT (gene 847); assay: LTEA_HepaRG_CAT: Life Technologies and Expression Analysis (LTEA) Assay for catalase (CAT) using HepaRG (AID 2283452)
In short: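 Expression of CAT was quantified by TaqMan qRT-PCR with ACTB/GAPDH/POLR2A normalization after 48 h chemical exposure of HepaRG. Eight-point half-log series, top 100 uM, in 0.5% DMSO; gain or loss fitted against vehicle.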

[7] = read-out: flavin-containing dimethylaniline monooxygenases 3 (FMO3), FMO3 (gene 2328); assay: LTEA_HepaRG_FMO3: Life Technologies and Expression Analysis (LTEA) Assay for flavin-containing dimethylaniline monooxygenases 3 (FMO3) using HepaRG (AID 2283453);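 on AC50: FMO3 transcript by TaqMan qRT-PCR normalized to ACTB GAPDH and POLR2A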
In short: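 HepaRG, 48 h exposure, 8-pt half-log series from 100 uM, 0.5% DMSO vehicle, duplicates; FMO3 transcript by Fluidigm TaqMan qRT-PCR, housekeeping-normalized; gain/loss fit vs DMSO.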

[8] = read-out: Cytochrome P450 (CYP1A1), CYP1A1 (gene 1543); assay: LTEA_HepaRG_CYP1A1: Life Technologies and Expression Analysis (LTEA) Assay for Cytochrome P450 (CYP1A1) using HepaRG (AID 2283454)
In short: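 Differentiated human HepaRG cells, after 48 h plating, exposed in duplicate for 48 h in serum-free induction medium to 8 half-log concentrations up to 100 uM in 0.5% DMSO. CYP1A1 mRNA by qRT-PCR, normalized to ACTB/GAPDH/POLR2A; bidirectional fit versus DMSO.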

[9] = read-out: CFLAR gene, CFLAR (gene 8837); assay: LTEA_HepaRG_CFLAR: Life Technologies and Expression Analysis (LTEA) Assay for CFLAR gene using HepaRG (AID 2283455)
In short: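 HepaRG, 48 h exposure, 8-pt conc-response (100 uM top, half-log), 0.5% DMSO vehicle, duplicates. CFLAR expression by qRT-PCR; ACTB/GAPDH/POLR2A normalization; gain or loss fit vs DMSO baseline.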

[10] = read-out: Forkhead box O1 (FOXO1), FOXO1 (gene 2308); assay: LTEA_HepaRG_FOXO1: Life Technologies and Expression Analysis (LTEA) Assay for Forkhead box O1 (FOXO1) using HepaRG (AID 2283456)
In short: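 Readout is FOXO1 transcript level by multiplexed qRT-PCR against three housekeeping genes, curve-fitted in both directions relative to 0.5% DMSO vehicle. Human HepaRG cultures received chemicals for 48 h, up to 100 uM in half-log steps.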

[11] = read-out: growth arrest and DNA damage 45 (GADD45A), GADD45A (gene 1647); assay: LTEA_HepaRG_GADD45A: Life Technologies and Expression Analysis (LTEA) Assay for growth arrest and DNA damage 45 (GADD45A) using HepaRG (AID 2283458)
In short: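 Differentiated HepaRG cells were exposed in duplicate for 48 h in serum-free induction medium to 8-point half-log concentrations up to 100 uM in 0.5% DMSO. GADD45A mRNA was measured by TaqMan qRT-PCR, normalized to ACTB, GAPDH and POLR2A, with bidirectional fitting versus DMSO.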

[12] = read-out: Forkhead box O3 (FOXO3), FOXO3 (gene 2309); assay: LTEA_HepaRG_FOXO3: Life Technologies and Expression Analysis (LTEA) Assay for Forkhead box O3 (FOXO3) using HepaRG (AID 2283459)
In short: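 HepaRG, 48 h post-dose; 8 conc., half-log from 100 uM, 0.5% DMSO, duplicates; serum-free induction medium. Readout: FOXO3 mRNA, TaqMan qRT-PCR, housekeeping-normalized. Bidirectional curve fit vs DMSO baseline.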

[13] = read-out: ABC Transporter (ABCB1), ABCB1 (gene 5243); assay: LTEA_HepaRG_ABCB1: Life Technologies and Expression Analysis (LTEA) Assay for ABC Transporter (ABCB1) using HepaRG (AID 2283460)
In short: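 Expression of ABCB1 was quantified by qRT-PCR against three housekeeping genes after human HepaRG cultures received test chemicals for 48 hours. Concentrations spanned eight half-log steps topping at 100 uM in 0.5% DMSO; gain or loss of signal was fitted relative to vehicle.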

[14] = read-out: growth arrest and DNA damage 45 (GADD45B), GADD45B (gene 4616); assay: LTEA_HepaRG_GADD45B: Life Technologies and Expression Analysis (LTEA) Assay for growth arrest and DNA damage 45 (GADD45B) using HepaRG (AID 2283461)
In short: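 Differentiated human HepaRG cells in serum-free induction medium exposed 48 h in duplicate to eight concentrations, top 100 uM, half-log steps, 0.5% DMSO. GADD45B mRNA by TaqMan qRT-PCR, normalized to ACTB, GAPDH, POLR2A; bidirectional fit versus DMSO.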

[15] = read-out: ABC Transporter (ABCC3), ABCC3 (gene 8714); assay: LTEA_HepaRG_ABCC3: Life Technologies and Expression Analysis (LTEA) Assay for ABC Transporter (ABCC3) using HepaRG (AID 2283462)
In short: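 Differentiated human HepaRG cells exposed 48 h in serum-free induction medium, 0.5% DMSO vehicle, 8-point half-log series to 100 uM in duplicate. ABCC3 mRNA by qRT-PCR, normalised to ACTB, GAPDH, POLR2A; bidirectional fit vs DMSO.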

[16] = read-out: ABC Transporter (ABCB11), ABCB11 (gene 8647); assay: LTEA_HepaRG_ABCB11: Life Technologies and Expression Analysis (LTEA) Assay for ABC Transporter (ABCB11) using HepaRG (AID 2283463)
In short: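 ABCB11 transcript levels are read by Fluidigm TaqMan qRT-PCR after 48 h chemical treatment of human HepaRG cells. Concentrations span 100 uM downward in half-log steps with 0.5% DMSO; gain or loss is fitted against DMSO controls.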

[17] = read-out: ABC Transporter (ABCC2), ABCC2 (gene 1244); assay: LTEA_HepaRG_ABCC2: Life Technologies and Expression Analysis (LTEA) Assay for ABC Transporter (ABCC2) using HepaRG (AID 2283464)
In short: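 Differentiated HepaRG cells in serum-free induction medium exposed 48 h to eight half-log concentrations up to 100 uM, 0.5% DMSO, in duplicate. ABCC2 mRNA measured by qRT-PCR (TaqMan, Fluidigm), normalized to ACTB, GAPDH and POLR2A. Fitted in both directions against DMSO.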

[18] = read-out: Broad substrate specificity ATP-binding cassette transporter ABCG2 (Homo sapiens) (UniProt Q9UNQ0); assay: LTEA_HepaRG_ABCG2: Life Technologies and Expression Analysis (LTEA) Assay for ABC Transporter (ABCG2) using HepaRG (AID 2283465)
In short: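 Read-out is ABCG2 mRNA induction or loss quantified by qRT-PCR after 48 h chemical treatment of human HepaRG cells, normalized to three housekeeping genes. Concentrations reached 100 uM top in half-log steps; fitting was bidirectional against 0.5% DMSO.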

Measured: AC50

Broad substrate specificity ATP-binding cassette transporter ABCG2 (Homo sapiens), sequence (Q9UNQ0 whole entry, looked up): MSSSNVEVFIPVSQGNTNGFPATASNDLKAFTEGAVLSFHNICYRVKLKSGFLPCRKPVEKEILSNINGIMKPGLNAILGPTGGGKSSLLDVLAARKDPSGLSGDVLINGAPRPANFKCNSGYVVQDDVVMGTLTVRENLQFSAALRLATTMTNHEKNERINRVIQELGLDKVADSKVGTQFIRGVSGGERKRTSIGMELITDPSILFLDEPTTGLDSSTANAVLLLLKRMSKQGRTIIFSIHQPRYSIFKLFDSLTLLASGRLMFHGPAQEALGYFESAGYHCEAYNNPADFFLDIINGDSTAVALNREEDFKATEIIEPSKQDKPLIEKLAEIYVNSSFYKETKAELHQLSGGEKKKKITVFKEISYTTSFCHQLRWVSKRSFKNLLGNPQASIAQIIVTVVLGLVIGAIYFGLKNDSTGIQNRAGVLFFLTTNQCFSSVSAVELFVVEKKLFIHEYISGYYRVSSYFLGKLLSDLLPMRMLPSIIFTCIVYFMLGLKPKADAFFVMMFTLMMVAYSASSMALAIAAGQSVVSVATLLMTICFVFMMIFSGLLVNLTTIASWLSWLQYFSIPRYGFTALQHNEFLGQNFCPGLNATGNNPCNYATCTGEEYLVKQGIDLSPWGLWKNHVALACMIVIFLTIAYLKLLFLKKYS
Fatty acid synthase (Homo sapiens), sequence (P49327 whole entry, looked up): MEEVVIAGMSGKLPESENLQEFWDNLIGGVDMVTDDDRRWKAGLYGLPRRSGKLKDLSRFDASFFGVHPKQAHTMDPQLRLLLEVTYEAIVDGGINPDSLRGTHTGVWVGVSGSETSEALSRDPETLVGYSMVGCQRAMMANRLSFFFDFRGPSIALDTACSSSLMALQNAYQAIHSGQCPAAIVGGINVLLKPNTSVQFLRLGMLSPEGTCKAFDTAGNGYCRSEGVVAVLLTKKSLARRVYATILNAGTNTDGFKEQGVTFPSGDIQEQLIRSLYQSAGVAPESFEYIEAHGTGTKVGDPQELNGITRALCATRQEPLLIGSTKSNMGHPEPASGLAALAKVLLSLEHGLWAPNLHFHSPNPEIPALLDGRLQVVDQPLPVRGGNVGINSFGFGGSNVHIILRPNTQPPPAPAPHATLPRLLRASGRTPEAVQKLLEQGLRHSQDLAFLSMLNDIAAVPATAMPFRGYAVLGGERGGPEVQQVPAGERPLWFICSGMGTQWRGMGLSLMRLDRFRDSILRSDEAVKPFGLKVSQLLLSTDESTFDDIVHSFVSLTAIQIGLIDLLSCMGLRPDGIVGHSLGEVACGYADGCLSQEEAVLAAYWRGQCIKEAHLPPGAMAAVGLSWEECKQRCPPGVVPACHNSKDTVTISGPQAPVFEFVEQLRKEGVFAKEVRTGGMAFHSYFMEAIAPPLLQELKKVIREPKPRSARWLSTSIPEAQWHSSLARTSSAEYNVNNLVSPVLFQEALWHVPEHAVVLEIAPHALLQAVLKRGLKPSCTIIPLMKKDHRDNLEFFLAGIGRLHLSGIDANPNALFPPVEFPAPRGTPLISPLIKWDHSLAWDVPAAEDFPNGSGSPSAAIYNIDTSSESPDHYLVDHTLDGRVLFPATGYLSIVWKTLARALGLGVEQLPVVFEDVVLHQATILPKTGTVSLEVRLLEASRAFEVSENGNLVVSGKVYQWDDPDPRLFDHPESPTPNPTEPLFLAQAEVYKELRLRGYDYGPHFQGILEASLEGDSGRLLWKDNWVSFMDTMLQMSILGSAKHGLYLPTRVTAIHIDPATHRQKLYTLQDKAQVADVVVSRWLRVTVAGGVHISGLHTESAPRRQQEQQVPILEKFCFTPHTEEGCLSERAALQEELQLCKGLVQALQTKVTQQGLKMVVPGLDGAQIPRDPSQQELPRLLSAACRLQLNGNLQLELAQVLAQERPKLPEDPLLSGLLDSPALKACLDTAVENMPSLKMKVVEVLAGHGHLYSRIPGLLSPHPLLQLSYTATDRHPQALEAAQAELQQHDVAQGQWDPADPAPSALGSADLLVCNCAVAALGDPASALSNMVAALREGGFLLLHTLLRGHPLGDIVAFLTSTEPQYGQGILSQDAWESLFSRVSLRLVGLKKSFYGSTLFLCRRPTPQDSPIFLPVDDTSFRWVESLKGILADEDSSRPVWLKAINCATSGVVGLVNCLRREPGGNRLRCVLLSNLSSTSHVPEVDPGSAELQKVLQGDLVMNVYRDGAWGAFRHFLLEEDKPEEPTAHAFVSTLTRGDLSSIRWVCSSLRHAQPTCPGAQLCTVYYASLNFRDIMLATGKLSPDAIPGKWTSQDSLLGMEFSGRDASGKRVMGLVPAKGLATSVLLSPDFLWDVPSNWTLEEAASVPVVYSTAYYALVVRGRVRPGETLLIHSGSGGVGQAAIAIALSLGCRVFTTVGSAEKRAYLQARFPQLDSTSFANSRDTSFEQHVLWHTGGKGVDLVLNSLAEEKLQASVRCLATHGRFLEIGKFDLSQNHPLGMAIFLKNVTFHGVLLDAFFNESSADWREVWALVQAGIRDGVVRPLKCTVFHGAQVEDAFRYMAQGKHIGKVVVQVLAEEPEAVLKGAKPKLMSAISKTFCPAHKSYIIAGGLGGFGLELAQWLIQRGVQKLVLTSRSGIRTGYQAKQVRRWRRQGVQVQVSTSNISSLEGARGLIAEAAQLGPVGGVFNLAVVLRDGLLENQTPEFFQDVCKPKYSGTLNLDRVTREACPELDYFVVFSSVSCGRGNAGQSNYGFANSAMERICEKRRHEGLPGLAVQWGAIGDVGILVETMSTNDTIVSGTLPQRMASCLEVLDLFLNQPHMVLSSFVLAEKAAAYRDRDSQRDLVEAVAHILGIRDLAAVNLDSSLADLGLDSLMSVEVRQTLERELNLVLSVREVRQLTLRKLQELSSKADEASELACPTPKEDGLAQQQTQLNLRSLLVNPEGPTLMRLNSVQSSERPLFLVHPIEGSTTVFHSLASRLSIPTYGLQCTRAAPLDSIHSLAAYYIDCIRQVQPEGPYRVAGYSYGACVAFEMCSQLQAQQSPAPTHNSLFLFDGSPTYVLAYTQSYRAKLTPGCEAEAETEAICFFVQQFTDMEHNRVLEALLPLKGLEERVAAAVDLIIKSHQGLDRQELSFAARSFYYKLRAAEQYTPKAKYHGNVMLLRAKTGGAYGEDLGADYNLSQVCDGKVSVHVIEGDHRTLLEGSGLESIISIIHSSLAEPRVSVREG

CN(C)[C@@H]1C(=O)C(C(N)=O)=C(O)[C@@]2(O)C(=O)C3=C(O)c4c(O)cccc4[C@@](C)(O)[C@H]3C[C@@H]12
inactive: [1] | [2] | [3] | [4] | [5] | [6] | [7] | [9] | [10] | [11] | [12] | [13] | [14] | [15] | [16] | [17] | [18]
active: [8] 34.7 µM

CCCSC(=O)N(CCC)CCC
inactive: [1] | [2] | [3] | [4] | [5] | [6] | [7] | [9] | [10] | [11] | [12] | [13] | [14] | [15] | [16] | [17] | [18]
active: [8] 50 µM

CCCCCCCCOC(=O)c1ccc(C(=O)OCCCCCCCC)c(C(=O)OCCCCCCCC)c1
inactive: [1] | [2] | [3] | [4] | [5] | [6] | [7] | [9] | [10] | [11] | [12] | [13] | [14] | [15] | [16] | [17] | [18]
active: [8] 50.5 µM

Cc1ccc([N+](=O)[O-])cc1
inactive: [1] | [2] | [3] | [4] | [5] | [6] | [7] | [9] | [10] | [11] | [12] | [14] | [15] | [16] | [18]
active: [8] 9.92 µM | [13] 2.47 µM | [17] 13 µM

Clc1ccc(C(c2ccc(Cl)cc2)C(Cl)(Cl)Cl)cc1
inactive: [1] | [3] | [4] | [5] | [6] | [9] | [10] | [11] | [12] | [14] | [15] | [16]
active: [2] 66.6 µM | [7] 88.4 µM | [8] 9.54 µM | [13] 50 µM | [17] 4.19 µM | [18] 0.788 µM

c1ccc(C2CO2)cc1 (configuration not stated)
inactive: [1] | [2] | [3] | [4] | [5] | [6] | [7] | [8] | [9] | [10] | [11] | [12] | [13] | [14] | [15] | [16] | [17] | [18]

OCCCl
inactive: [1] | [2] | [3] | [4] | [5] | [6] | [7] | [8] | [9] | [10] | [11] | [12] | [13] | [14] | [15] | [16] | [17] | [18]

CCN(CC)N=O
active: [8] 76.5 µM
inactive: [1] | [2] | [3] | [4] | [5] | [6] | [7] | [9] | [10] | [11] | [12] | [13] | [14] | [15] | [16] | [17] | [18]

CN(C)c1ccccc1
active: [8] 63.3 µM
inactive: [1] | [2] | [3] | [4] | [5] | [6] | [7] | [9] | [10] | [11] | [12] | [13] | [14] | [15] | [17] | [18]

CC(C)COC(=O)c1ccccc1C(=O)OCC(C)C
active: [8] 59.1 µM
inactive: [1] | [2] | [3] | [4] | [5] | [6] | [7] | [9] | [10] | [11] | [12] | [13] | [14] | [15] | [17] | [18]

Clc1ccccc1Cl
inactive: [1] | [2] | [3] | [4] | [5] | [6] | [7] | [8] | [9] | [10] | [11] | [12] | [13] | [14] | [15] | [17] | [18]

Brc1ccc(Oc2ccccc2)cc1
active: [8] 50 µM
inactive: [1] | [2] | [3] | [4] | [5] | [6] | [7] | [9] | [10] | [11] | [12] | [13] | [14] | [15] | [16] | [17] | [18]

CS(=O)(=O)NC(=O)c1cc(Oc2ccc(C(F)(F)F)cc2Cl)ccc1[N+](=O)[O-]
inactive: [1] | [2] | [3] | [4] | [5] | [6] | [7] | [9] | [10] | [11] | [12] | [14] | [15] | [18]
active: [8] 39.3 µM | [13] 0.644 µM | [17] 6.32 µM

C1=Cc2cccc3cccc1c23
active: [8] 20.9 µM
inactive: [1] | [2] | [3] | [4] | [5] | [6] | [7] | [9] | [10] | [11] | [12] | [13] | [14] | [15] | [17] | [18]
